Compounds with a hit are over-represented: about 0.93% of the library has one in this group of screens.
Coupling enz: counter-screen for Giardia aldolase inhibitors: coupling enzyme system; coupling enzyme system counterscreen, AmpLite Red fluorescence; activity change, negative = inhibition, % at 58.2 µM, hits read low; 290,000 tested, 0.67% active; in the data active = activity change below about -30%
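Counterscreen of the coupled detection system alone, without aldolase: glyceraldehyde-3-phosphate coupling enzymes plus AmpLite Red readout. Compounds at 57.5 uM final, 10 min RT preincubation, 20 min RT reaction, fluorescence 525/598 nm.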
RGS12 GoLoco inh: blocks human Gai1 binding to RGS12 GoLoco peptide, red readout; Potency, µM (top dose mostly 61.6 µM), for the others: top-dose activity, negative = inhibition, actives largely listed as inhibitors; AID 880; P63096; 230,000 tested, 0.44% active; Gai1:RGS12 GoLoco peptide FP, rhodamine, 10 min; active = well fitted inhibition curve with a large enough effect, not every such curve was filed as active; inactive = no such curve, though single readings can be large or run the other way; also: potency is read from the fitted curve at half-maximal effect; nearly all actives have a fitted effect of over 30% in size
Target sequence (P63096 whole entry, looked up): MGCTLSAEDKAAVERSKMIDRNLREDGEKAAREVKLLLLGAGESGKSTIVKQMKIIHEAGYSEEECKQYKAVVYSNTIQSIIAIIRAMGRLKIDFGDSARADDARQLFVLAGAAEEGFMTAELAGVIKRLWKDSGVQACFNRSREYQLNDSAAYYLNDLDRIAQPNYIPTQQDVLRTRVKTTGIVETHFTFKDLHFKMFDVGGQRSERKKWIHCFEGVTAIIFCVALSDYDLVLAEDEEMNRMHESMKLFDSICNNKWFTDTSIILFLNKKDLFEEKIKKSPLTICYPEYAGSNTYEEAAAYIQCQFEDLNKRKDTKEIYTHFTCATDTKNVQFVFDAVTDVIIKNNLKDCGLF
TRb SRC2 PPI: inhibitors of human thyroid hormone receptor beta-SRC2 interaction; Potency, µM (doses to about 106 µM), for the others: top-dose activity change, negative = inhibition, most hits filed as inhibitors; P10828; TRbeta-SRC2 peptide binding, fluorescence polarization; receptor liganded with 1 µM T3; 280,000 tested, 0.065% active; active = well fitted inhibition curve with a large enough effect; inconclusive = small, poorly fitted or top-dose-only effect, or effect the other way;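 also: potency is read from the fitted curve at half-maximal effect; plate controls were bound peptide for no effect and peptide without receptor for full effect; nearly all actives have a fitted effect of over 50% in size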
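Quantitative HTS by FP: 0.6 uM TRb LBD, 20 nM labeled SRC2 20-mer, 1 uM T3, 5% DMSO; 5 hr ambient incubation; % activity per concentration and potencies from concentration series.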
TR SRC2 fluor cs: counter-screen for TRb-SRC2 inhibitors: fluorescence interference; TRb/SRC2 Texas Red total fluorescence interference; Potency, µM (doses to about 106 µM), without a hit: at the top dose fluorescence change, negative = quenching; 280,000 tested, 0.29% active; AID 1479; active = well fitted curve in either direction with a large enough effect; inconclusive = small, poorly fitted or top-dose-only effect; also: potency is read from the fitted curve at half-maximal effect
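Human TRb ligand-binding domain at 0.6 uM with 20 nM Texas Red SRC2 peptide in Tris buffer containing 1 uM T3 and 5% DMSO, incubated with compound 5 h at ambient temperature. Total fluorescence (555/632 nm) calculated as parallel + 2 × perpendicular.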
* = called active by the depositor; ! = not active in a repeat; [ ] = remark or other dose. Unless noted, % is scaled to controls: 0 for no effect and ±100 for the full control effect.

Results for CCOCCCn1c(=N)c(C(N)=S)cc2c(=O)n3cccc(C)c3nc21 ?
Coupling enz: -45*; RGS12 GoLoco inh: 5%; TRb SRC2 PPI: -12%; TR SRC2 fluor cs: -3%

How did CC(=O)[C@]1(O)Cc2c(O)c3c(c(O)c2[C@@H](O[C@H]2C[C@H](N)[C@H](O)[C@H](C)O2)C1)C(=O)c1ccccc1C3=O do in these assays?
RGS12 GoLoco inh: 1.6µM*; TRb SRC2 PPI: inconclusive; TR SRC2 fluor cs: 45µM*[fluorescent]

What do the screens show for `COc1ccc(CCNC(=O)c2csc3c2CCCCC3)c(OC)c1`?
TRb SRC2 PPI: -7%; TR SRC2 fluor cs: 20µM*[quencher]

Results for O=C(O)c1ccc(NC2=C(Cl)C(=O)c3ccccc3C2=O)cc1 ?
Coupling enz: 19; RGS12 GoLoco inh: -14%; TRb SRC2 PPI: 7%; TR SRC2 fluor cs: -5%

Results for COC(=O)CCCCCCCCCC[N+]1(C)CCCCC1 ?
Coupling enz: 1; RGS12 GoLoco inh: 11µM*; TRb SRC2 PPI: -10%; TR SRC2 fluor cs: 1%

How did N#Cc1c(NC(=O)c2ccc(Br)o2)n(-c2ccccc2)c2nc3ccccc3nc12 do in these assays?
Coupling enz: -31*; RGS12 GoLoco inh: 3%; TRb SRC2 PPI: inconclusive; TR SRC2 fluor cs: -6%

Results for NC(=O)c1sc2nc3c(c(-c4ccco4)c2c1N)CCCC3 ?
Coupling enz: 5; RGS12 GoLoco inh: 3%; TRb SRC2 PPI: 7%; TR SRC2 fluor cs: -4%

Results for O=S(=O)(NCc1ccc(Cl)cc1)c1ccc2[nH]c3c(c2c1)CCCC3 ?
TRb SRC2 PPI: -7%; TR SRC2 fluor cs: 25µM*[quencher]

How did COC(=O)c1sccc1S(=O)(=O)N(CC(=O)NCc1ccc(F)cc1)c1ccc(Cl)cc1 do in these assays?
TRb SRC2 PPI: 1%; TR SRC2 fluor cs: -1%

Results for Oc1ccc2ccccc2c1C=Nc1ccc(Cl)cn1 ?
Coupling enz: -46*; RGS12 GoLoco inh: -2%; TRb SRC2 PPI: 9%; TR SRC2 fluor cs: 0%

What do the screens show for `CCCCCCn1c(=O)[nH]c2nc3cc(N)c(C)cc3nc2c1=O`?
Coupling enz: 0; RGS12 GoLoco inh: -28%; TRb SRC2 PPI: 6%; TR SRC2 fluor cs: -3%

How did COc1ccc(NC(=O)Nc2ccc(F)cc2)c(C)c1 do in these assays?
Coupling enz: 4; RGS12 GoLoco inh: 4%; TRb SRC2 PPI: -4%; TR SRC2 fluor cs: -1%

Results for Cc1cccc(C(=O)Nc2sc3c(c2C(=O)N2CCCCC2)CCC(C)C3)c1 (configuration not stated) ?
TRb SRC2 PPI: 6%; TR SRC2 fluor cs: -3%

How did NC(=O)N1c2ccccc2CC(=O)c2ccccc21 do in these assays?
Coupling enz: -32*!; RGS12 GoLoco inh: 6%; TRb SRC2 PPI: -29%; TR SRC2 fluor cs: 0%

What do the screens show for `N#CC1=C(N)SC(N)=C(C#N)C1c1c(Cl)cccc1Cl`?
Coupling enz: -51*; RGS12 GoLoco inh: 44%; TRb SRC2 PPI: -3%; TR SRC2 fluor cs: 6%

Results for O=C(O)CCNCC(=O)O ?
RGS12 GoLoco inh: 0%[14.2 µM]

What do the screens show for `FC(F)(F)c1cnc(Sc2nc3nccc(-c4ccc(Cl)cc4)n3n2)c(Cl)c1`?
Coupling enz: -55*; RGS12 GoLoco inh: 32%; TRb SRC2 PPI: 10%; TR SRC2 fluor cs: 0%

How did C=CC(=O)OCCOc1ccccc1 do in these assays?
TRb SRC2 PPI: inconclusive; TR SRC2 fluor cs: 3%[201 µM]

How did CCN(Cc1c(F)cccc1Cl)c1c([N+](=O)[O-])cc(C(F)(F)F)cc1[N+](=O)[O-] do in these assays?
TRb SRC2 PPI: -4%[201 µM]; TR SRC2 fluor cs: -2%[201 µM]

How did C=CC1=C2C=C(C3CC3)N(CCCOC(C)C)C=C2C(=O)C(C)(OC(=O)c2ccco2)C1=O (configuration not stated) do in these assays?
Coupling enz: -32*; RGS12 GoLoco inh: -10%[14.2 µM]; TRb SRC2 PPI: -1%[11.2 µM]; TR SRC2 fluor cs: -13%[11.2 µM]

What do the screens show for `COCCN=c1scc(-c2ccccc2)n1/N=C/c1c[nH]c2ccccc12`?
Coupling enz: -5; RGS12 GoLoco inh: 1%; TRb SRC2 PPI: -6%; TR SRC2 fluor cs: inconclusive

Results for CC(C)c1ccc(S(=O)(=O)c2cc3cc(Br)ccc3oc2=O)cc1 ?
Coupling enz: 2; RGS12 GoLoco inh: -14%; TRb SRC2 PPI: 9%; TR SRC2 fluor cs: 0%

Results for CC(C)CC(=O)n1nc(-c2cccnc2)nc1NCc1ccc(F)cc1 ?
TRb SRC2 PPI: -6%; TR SRC2 fluor cs: 0.089µM*[quencher]

How did COc1ccc(OC)c(-n2c(N)c(C(=O)NCC3CCCO3)c3nc4ccccc4nc32)c1 (configuration not stated) do in these assays?
Coupling enz: -6; RGS12 GoLoco inh: 7%; TRb SRC2 PPI: 0%; TR SRC2 fluor cs: -1%

What do the screens show for `Nc1cccc2cnccc12`?
Coupling enz: -38*; RGS12 GoLoco inh: 1%; TRb SRC2 PPI: 4%; TR SRC2 fluor cs: 2%

What do the screens show for `CC(=O)Oc1c(Br)cc(N(C(C)=O)S(=O)(=O)c2ccccc2)c2ccccc12`?
Coupling enz: -45*

How did CC(C)Oc1ccc(C(=O)N(Cc2ccco2)c2ccccn2)cc1 do in these assays?
TRb SRC2 PPI: 0%; TR SRC2 fluor cs: 8%

Results for Cc1[nH]c2ccccc2c1C(=O)CN1C(=O)C(=O)N(C2CCCC2)C1=O ?
Coupling enz: 0; RGS12 GoLoco inh: 9%; TRb SRC2 PPI: -6%; TR SRC2 fluor cs: 1%

What do the screens show for `COc1cc(/C=C(\C#N)c2nc3ccccc3[nH]2)cc(Cl)c1OCc1ccccc1Cl`?
TRb SRC2 PPI: -10%; TR SRC2 fluor cs: 2%

How did CCC[N+](C)(C)C(C)C(OC(C)=O)c1ccccc1 (configuration not stated) do in these assays?
Coupling enz: 0; RGS12 GoLoco inh: 7.9µM*; TRb SRC2 PPI: -4%; TR SRC2 fluor cs: -1%

What do the screens show for `Cc1ccc(NC(=O)CSc2nc(C)c(Cc3ccccc3)c(=O)[nH]2)cc1C`?
Coupling enz: 6; RGS12 GoLoco inh: 0%; TRb SRC2 PPI: inconclusive; TR SRC2 fluor cs: 40µM*![quencher]

Results for CCCCCCCCOC(=O)c1cc(O)c(O)c(O)c1 ?
TRb SRC2 PPI: 5%[201 µM]; TR SRC2 fluor cs: -3%[201 µM]

What do the screens show for `COn1cnnc1-c1ccccc1`?
Coupling enz: 2; RGS12 GoLoco inh: 8.9µM*; TRb SRC2 PPI: -2%; TR SRC2 fluor cs: -4%

How did COc1ccccc1/C=N/Nc1cc(N(C)C)nc(N(C)C)n1 do in these assays?
Coupling enz: -31*; RGS12 GoLoco inh: -6%; TRb SRC2 PPI: -7%; TR SRC2 fluor cs: -2%

Results for C=C[Si](OCCOC)(OCCOC)OCCOC ?
TRb SRC2 PPI: -3%[201 µM]; TR SRC2 fluor cs: -2%[201 µM]

Results for O=C(CSCc1ccccc1Br)N/N=C/c1ccc(OCC(=O)N2CCCCC2)cc1 ?
Coupling enz: 3; TRb SRC2 PPI: -2%; TR SRC2 fluor cs: -4%

Results for CCOC(=O)c1cccc(NC(=O)CCn2nc(C)c3c(C)n(-c4ccccc4)nc3c2=O)c1 ?
TRb SRC2 PPI: -1%; TR SRC2 fluor cs: 0%

Results for CC(C)Oc1ccc(CNC(=O)CN2C(=O)c3cccnc3Oc3ccc(Cl)cc32)cc1 ?
TRb SRC2 PPI: -1%; TR SRC2 fluor cs: 20µM*[quencher]

Compound activity: PubChem BioAssay, National Center for Advancing Translational Sciences (NCATS)
